Reference: paper PMC7819943, “Rice protein-binding microarrays: a tool to detect cis-acting elements near promoter regions in rice”
The full ranking holds about 35,000 sequences; the median of “fluorescence intensity (a.u.)” is about 10,000, and the highest 2% start at about 52,000. Shown is part of a subset that was picked to be rich in the highest values.

The sequences below were run against T1, OsWOX13 (Oryza sativa, UniProt Q5QMM3 1-267) (assay: protein-binding microarray (RPBM); PBS, 2% BSA, 51.3 ng/ul salmon testes DNA, 50 uM zinc acetate, 200 nM TF, 25 C, 1 h; high values mean tight binding). Settings: protein: recombinant; tags: N-terminal polyhistidine and DsRed monomer fusion (pET32a); label: CyDye5-dUTP incorporated in the synthesized complementary strand; 3' TTTTT single-stranded linker to array surface; dsDNA, one strand shown.
T1 sequence: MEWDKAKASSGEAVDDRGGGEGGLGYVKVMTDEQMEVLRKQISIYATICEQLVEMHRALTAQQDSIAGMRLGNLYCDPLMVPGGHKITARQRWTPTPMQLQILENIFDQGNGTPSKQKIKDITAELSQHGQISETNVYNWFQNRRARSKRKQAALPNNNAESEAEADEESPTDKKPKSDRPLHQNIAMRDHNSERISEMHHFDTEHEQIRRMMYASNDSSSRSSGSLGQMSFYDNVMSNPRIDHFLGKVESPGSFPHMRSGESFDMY
Procedure, shortened: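 The binding signal is fluorescence intensity per feature, in arbitrary units, read on an Axon 4000B scanner. Polyhistidine- and DsRed-tagged transcription factors (N-terminal fusions) from E. coli BL21-CodonPlus were purified on Ni–NTA and applied at 200 nM for 1 h at 25 °C to a double-stranded, BSA-blocked custom Agilent array in buffer with 50 µM zinc acetate.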

Row | Sequence | binding signal
1 | GTTTGTTTAGATTGGTACCATTTAAAATCATATTATTTTGCGGAGTCACCTAGTGCAG | 20600 fluorescence intensity (a.u.)
2 | TTGATTGGAAAGATTGGAAAGAATTGAATGCGAATTGGTACGGAGTCACCTAGTGCAG | 34500 fluorescence intensity (a.u.)
3 | ATTGATGGGTACATTGAGATGGAGCTGTTTGGACAAGTTGCGGAGTCACCTAGTGCAG | 7520 fluorescence intensity (a.u.)
4 | TTTACTCATGATTACGCTAATTATTCCACTCAATTCTCACCGGAGTCACCTAGTGCAG | 26100 fluorescence intensity (a.u.)
5 | AATCTCCTAATTATGTATTGCCCAAATCCATTTATTTTCCCGGAGTCACCTAGTGCAG | 7170 fluorescence intensity (a.u.)
6 | AGTTAATGAAATAATGCCAGCCTGCTGTCTTCTGATTATCCGGAGTCACCTAGTGCAG | 6010 fluorescence intensity (a.u.)
7 | CAGTGTGATTTAAGAATTTTCAACTGTAAAAGAATAGGAGCGGAGTCACCTAGTGCAG | 10000 fluorescence intensity (a.u.)
8 | TTACATGATTATGTTAATTACTACACAATTATAGGGCCTACGGAGTCACCTAGTGCAG | 42500 fluorescence intensity (a.u.)
9 | ACCCAAAATTAACTCTAAACTTAAGTTTCAAAATCTAAATCGGAGTCACCTAGTGCAG | 7640 fluorescence intensity (a.u.)
10 | CCTCTTGATTGATTGCTCGGTCGACTGATTGCTTCTTACACGGAGTCACCTAGTGCAG | 65000 fluorescence intensity (a.u.)
11 | TTATAATTGACACTACGAGAATGGGTCTTTACTGCCGGTTCGGAGTCACCTAGTGCAG | 57700 fluorescence intensity (a.u.)
12 | CACCAATCAGGGTTCCAAGTAGAAGAGGTGGGCAGAGAGCCGGAGTCACCTAGTGCAG | 6870 fluorescence intensity (a.u.)
13 | TAGATGAAATGGGTTGGGTTGATTTGGGTTGAAATATGATCGGAGTCACCTAGTGCAG | 6400 fluorescence intensity (a.u.)
14 | GCGATTAAATGTACAGTAAATAGGGATGAACAATATACGACGGAGTCACCTAGTGCAG | 3570 fluorescence intensity (a.u.)
15 | GAGCAATTAGGCTTAAAAGATTCGTCTCGCAAATTAGTCGCGGAGTCACCTAGTGCAG | 3540 fluorescence intensity (a.u.)
16 | ATCTAAATTGTTTTAGATTTGTGCACAAGAACAAAAGAGACGGAGTCACCTAGTGCAG | 16800 fluorescence intensity (a.u.)
17 | ACATGGGAATTTTGGTGGGATGGGGATGGGGATGGGGAATCGGAGTCACCTAGTGCAG | 7450 fluorescence intensity (a.u.)
18 | GCTAAATTCCTATCAAATTCAAGTTTAACACATTACTGCGCGGAGTCACCTAGTGCAG | 13100 fluorescence intensity (a.u.)
19 | CCTGTTGATTGGATATCTGGAACCTGAAATCCTGAATACGCGGAGTCACCTAGTGCAG | 55800 fluorescence intensity (a.u.)
20 | TTAATGACTATTTAGTTGACATGTAAGAAACAGGGGATTTCGGAGTCACCTAGTGCAG | 3450 fluorescence intensity (a.u.)
21 | ATGAAAGATTGATATGTTGACATGTTCACAGATGAACTTACGGAGTCACCTAGTGCAG | 17200 fluorescence intensity (a.u.)

Row | Sequence | binding signal
22 | AGTTTAATGGTGATAATATGATTTCAAAATCTGACAACCGCGGAGTCACCTAGTGCAG | 12500 fluorescence intensity (a.u.)
23 | TGCGTGATTAGCTGATAATACACGTGAATTATGTATGACGCGGAGTCACCTAGTGCAG | 52800 fluorescence intensity (a.u.)
24 | TTATGATTTAATTAGCGATTAATTATCCTAATTAGTGATTCGGAGTCACCTAGTGCAG | 62200 fluorescence intensity (a.u.)
25 | CCCTTACTGATTGGACGGTCCCGCGCATAAGCATGCGCACCGGAGTCACCTAGTGCAG | 27800 fluorescence intensity (a.u.)
26 | AGTTACTAATTGATTCAGATGCATGGCAGTATAATTGTCTCGGAGTCACCTAGTGCAG | 44900 fluorescence intensity (a.u.)
27 | CACCATTGCATGATTGCATCTGCATCACTGCATGCCAACGCGGAGTCACCTAGTGCAG | 5680 fluorescence intensity (a.u.)
28 | TTTGATTGAGATTGATAATAACCTGCTGTAACTTAGCGAACGGAGTCACCTAGTGCAG | 61100 fluorescence intensity (a.u.)
29 | AATTAACAATTTACCAAATTATTAGTTATCAACACTAATTCGGAGTCACCTAGTGCAG | 11300 fluorescence intensity (a.u.)
30 | GGGGATTGGGAGTTTATACAAGGGAATTGATGGTGAGATTCGGAGTCACCTAGTGCAG | 21000 fluorescence intensity (a.u.)
31 | TGTTAATTTGAAATTTGGAAGATGTAATTAACTGTTGCCACGGAGTCACCTAGTGCAG | 46900 fluorescence intensity (a.u.)
32 | CCACTTTTAGATTTGACAATTAACTATTTGTCACTTTTAGCGGAGTCACCTAGTGCAG | 23600 fluorescence intensity (a.u.)
33 | AATTTGAATTTTGTTAAGTTAAATTTGATGAACTGGGGCCCGGAGTCACCTAGTGCAG | 5490 fluorescence intensity (a.u.)
34 | CTCTTGATTGCGGCGCGACTGCGAGCGAGAGAGCTTCACGCGGAGTCACCTAGTGCAG | 20500 fluorescence intensity (a.u.)
35 | CATTGTCATCCTGAGTAGATTGCCAATTATATGGGTTTGGCGGAGTCACCTAGTGCAG | 6170 fluorescence intensity (a.u.)
36 | ATCATAATTAAATATATTTTCATAATAAATTTGTCTTTAGCGGAGTCACCTAGTGCAG | 31000 fluorescence intensity (a.u.)
37 | GACTTGACTAATTGATTTGTGTAGATTTCTAAAAGCAAGGCGGAGTCACCTAGTGCAG | 58600 fluorescence intensity (a.u.)
38 | TTCTGTAATTGATGCTCCTGCATTTTAGTGTATAAGTGTACGGAGTCACCTAGTGCAG | 36500 fluorescence intensity (a.u.)
39 | AGGACTAATAGATTTCCAAGATGATCGGGACTGACCGATCCGGAGTCACCTAGTGCAG | 10600 fluorescence intensity (a.u.)
40 | TAAATTTGATTCCATTTCCGTTGCCTGTTCATTTCGTCGACGGAGTCACCTAGTGCAG | 6090 fluorescence intensity (a.u.)
41 | GTCGATAAATTATTCGCGGCACAATTATTTGTGCCCCATTCGGAGTCACCTAGTGCAG | 5580 fluorescence intensity (a.u.)
42 | TTAATTGATTAATTTCCTTAACCAAATCTTGGCGACTTGACGGAGTCACCTAGTGCAG | 61200 fluorescence intensity (a.u.)
